Screening results deposited in PubChem BioAssay by National Center for Advancing Translational Sciences (NCATS).
Shown are actives, neighbours in structure and some others; about 19% of the full set was active somewhere.
LASV entry inh = qHTS for Inhibitors of binding or entry into cells for Lassa Virus. Lassa virus pseudotype entry inhibition, cell reporter. Potency, µM (series often up to 37.9 µM), for inactives: top-dose activity change, negative = inhibition, actives largely listed as inhibitors. 300,000 compounds, 1.2% hits. AID 540256, 2011; calls by dose curve; tested in HEK293 cells; also: potency is read from the fitted curve at half-maximal effect; % is scaled to controls: 0 for no effect and ±100 for the full control effect; nearly all actives have a fitted effect of over 50% in size
Shiga toxin inh = A qHTS for Small Molecule Inhibitors of Shiga Toxin | AID 2315, 2010 | Vero cells, Shiga toxin protein synthesis inhibition reporter | 290,000 compounds, 9.2% hits | inhibition, % at 38.7 µM; in the data active = inhibition mostly above about 28%, no sharp cut-off; inactive = mostly below about 43%; also: 0% is about no effect
MARV entry inh = qHTS for inhibitors of binding or entry into cells for Marburg Virus. 300,000 compounds, 1.8% hits. Marburg virus pseudotyped entry inhibition, cell reporter. Potency, µM (titrated, usually from 37.8 µM), without a hit: at the highest dose activity change, negative = inhibition, most hits filed as inhibitors. AID 540276, 2011; calls by dose curve; tested in HEK293 cells; also: potency is read from the fitted curve at half-maximal effect; % is scaled to controls: 0 for no effect and ±100 for the full control effect
CHX counter = Cycloheximide Counterscreen for Small Molecule Inhibitors of Shiga Toxin; max response, %; AID 2314, 2010; cell reporter, cycloheximide protein synthesis inhibition counterscreen; 300,000 compounds, 12% hits; in the data active = max response mostly above about 13%, no sharp cut-off; inactive = mostly below about 14%; also: read at 38.3 µM for the half of the compounds with a filed dose; 0% is about no effect
Pf growth 48h = Primary qHTS for delayed death inhibitors of the malarial parasite plastid, 48 hour incubation; P. falciparum luciferase growth in erythrocytes, 48 h; Potency, µM (top dose mostly 28.7 µM), inactives show at the top dose activity change, negative = inhibition, most hits filed as inhibitors; 310,000 compounds, 5.9% hits; also: potency is read from the fitted curve at half-maximal effect; % is scaled to controls: 0 for no effect and ±100 for the full control effect
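Compounds are pin-transferred into medium, infected erythrocytes (2% hematocrit, 0.1% parasitemia final) are added, and plates sit one parasite generation at 37 C in 5% CO2. Detection reagent is then added and luminescence measured.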
Pf growth 96h = Primary qHTS for delayed death inhibitors of the malarial parasite plastid, 96 hour incubation; P. falciparum luciferase reporter growth, 96 h; Potency, µM (titrated, usually from 28.7 µM), without a hit: top-dose activity change, negative = inhibition, most hits filed as inhibitors; 320,000 compounds, 6.9% hits; AID 504834, 2011; also: potency is read from the fitted curve at half-maximal effect; % is scaled to controls: 0 for no effect and ±100 for the full control effect
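P. falciparum expressing integrated firefly luciferase, in erythrocytes at 2% hematocrit, 0.05% parasitemia, incubated with compounds 96 h at 37 C, 5% CO2. Growth inhibition read as loss of luminescence; two-generation exposure targets delayed-death apicoplast inhibitors.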
Numbers without * were called inactive; ? = inconclusive; . = no result given; [ ] = dose if it differs, or a comment. Unless noted, calls follow the shape of the dose curve; as a rule, active = well fitted inhibition curve with a large enough effect; inconclusive = small, poorly fitted or top-dose-only effect, or another doubt; inactive = no such curve, though single readings can be large or run the other way.

SMILES	LASV entry inh	Shiga toxin inh	MARV entry inh	CHX counter	Pf growth 48h	Pf growth 96h
O=C(CSc1nc2ccccc2[nH]1)Nc1ccc2c(c1)OCCO2	-1%	39	-1%	41*	30%	4%
O=C(O)COCC(=O)NCc1nc(-c2ccc(C(F)(F)F)cc2)no1	10%	32	8%[46.1 µM]	-1	9%	31%
CCOC(=O)C1CCCN(C(=O)c2cc(=O)c3ccccc3o2)C1 (stereo not given)	26%	6	22%	-3	3%	18%
CCC(=O)O[C@@H]1[C@H](C)O[C@H](O[C@H]2[C@@H](N(C)C)[C@H](O)[C@@H](O[C@@H]3[C@@H](CC=O)C[C@@H](C)[C@@H](O)/C=C\C=C/C[C@@H](C)OC(=O)C[C@@H](OC(=O)CC)[C@H]3OC)O[C@H]2C)C[C@]1(C)O	.	.	.	.	?	1.3µM*
CCc1ccc(N2C(=O)NC(=O)C(CCc3ccncc3)(CCc3ccncc3)C2=O)cc1	?	14	?	1	?	1%
COc1ccc(C2=CSC3=NNC4(CCCCC4)NN23)cc1	?	102*	21%[46.1 µM]	35*	?	?
COc1ccccc1N1CCN(/N=C(\C)c2ccccc2O)CC1	.	34*	.	32*	26%	-26%
COc1cccc2sc(=NC(=O)CS(=O)(=O)c3ccc(Cl)cc3)n(C)c12	-15%	.	-17%[46.1 µM]	.	?	?
CN(C(=O)c1c(O)c2ccccc2n(C)c1=O)c1ccccc1	.	.	.	.	-3%	-2%
Cc1ccc(F)c(C2C3C=CCC(c4cccc(-c5ccc(N(C)C)cc5)c4)C3C(=O)N2Cc2ccccc2)c1 (stereo not given)	.	-6	.	-1	2.9µM*	2.9µM*
COc1ccc(CCNC(=O)CSc2nn3c(=O)c(C)nnc3s2)cc1OC	.	-9	.	-2	5.2µM*	0.21µM*
COCCCNC(=O)Cn1c(=O)n(-c2ccc(Cl)cc2)c(=O)c2c3c(sc21)CCCCC3	1%[46.1 µM]	.	12%[46.1 µM]	.	.	.
Cc1ccc(CN(C)C(=O)CSc2nnc3n2CCCCC3)c(C)c1	6%	.	?	.	?	7.4µM*
O=C(NCc1ccc(F)cc1)Nc1cccc(Cl)c1	7%	62*	?	28*	64%	63%
Cc1cc(-c2ccccc2)nc(N/N=C/c2ccc(O)cc2O)n1	-18%[46.1 µM]	91*	?	23*	?	-11%
CCN1CCN(Cc2ccc(NC(=O)c3cc(NC(=O)c4cc(C)on4)cc(OC)c3)cc2C(F)(F)F)CC1	.	-8	.	-3	?	0.52µM*
Cc1cc(C(=O)N/N=C/c2c(C)[nH]n(-c3ccccc3)c2=O)n[nH]1	-5%[46.1 µM]	-7	?	9	12%	?
Cc1cccc(N2CCN(C(=O)C3CCC(CNS(=O)(=O)c4cccs4)CC3)CC2)c1C (stereo not given)	?	-9	?	-2	5.2µM*	-3%
COc1ccccc1CC(=O)Nc1ccccc1O	-2%	21	27%	-3	.	6%
CCCOc1ccc(NCC(=O)Nc2ccc(C)cc2C)cc1	3%	19	7%	3	-29%	?
CCOCc1cn(CC(=O)c2ccc(Cl)cc2)c(C)nc1=N	10%	-17	3%	-4	4.1µM*	.
Cc1cc(-c2ccccc2)nc(N/N=C/c2ccco2)n1	-9%	85*	0%	36*	-1%	-1%
Cc1ccc(S(=O)(=O)Cn2nnnc2CN(Cc2ccco2)CC2CCCO2)cc1 (stereo not given)	5%	1	-15%	-2	?	4.1µM*
O=[N+]([O-])c1ccccc1S(=O)(=O)N/C(=N/S(=O)(=O)c1ccccc1)c1ccccc1	13%[46.1 µM]	.	7%[46.1 µM]	.	.	.
CC(C)(C)[C@@H]1C=C(C(=O)N2CCN(Cc3ccccc3)CC2)O[C@H](OCCCCO)C1	.	-14	.	-2	12%	?
SMILES	LASV entry inh	Shiga toxin inh	MARV entry inh	CHX counter	Pf growth 48h	Pf growth 96h
O=C(Nc1ccc(Cl)cc1)NC1CCCC1Cc1ccco1 (stereo not given)	22%	47*	-18%	41*	10µM*	?
COc1ccc(C2CC(C(F)(F)F)n3ncc(C(=O)Nc4c(C)n(C)n(-c5ccccc5)c4=O)c3N2)cc1 (stereo not given)	1%	11	17%	-1	?	2%
O=C(NCc1ccc(F)cc1)Nc1ccc(Cl)cc1	?	59	3%	36*	60%	1%
CC(C)c1[nH]nc2c1C(C(C)C)C(C#N)=C(N)O2 (stereo not given)	?	21	-24%	-4	-12%	7.4µM*
CCOC(=O)c1c(C)[nH]c(CCC(=O)Nc2ccccc2C(=O)OC)c1C	-17%[46.1 µM]	.	.	.	.	.
O=c1[nH]c(N2CCOCC2)nc2ncn(Cc3ccccc3)c12	6%	16	11%	-5	-4%	-13%
O=C(Nc1ccc([N+](=O)[O-])cc1Cl)c1cc(Cl)ccc1O	1.3µM*	.	1.1µM*	.	?	?
Cn1c(=O)c2[nH]c(SCCN3CCOCC3)nc2n(C)c1=S	16%[46.1 µM]	.	8%[46.1 µM]	.	.	.
O=C(NC(=S)Nc1ccccc1)c1cccs1	-7%[46.1 µM]	81*	0%[46.1 µM]	60*	7%	-4%
Cc1ccccc1C(=O)Nc1nnc(SCC(=O)NC2CC2)s1	?	64*	?	30*	179%	?
COc1cccc(C(=O)Nc2cc(=O)n(C)c(=O)n2C)c1	.	15	.	-3	-12%	38%
O=C(Nc1ccc(Cl)cc1)NC1CCCCNC1=O (stereo not given)	20%[46.1 µM]	46*	?	28*	69%	27%
NNC(=S)NC1CCCCC1	?	43*	20%[46.1 µM]	13*	-24%[5.75 µM]	?
Cc1cc(NC(=O)CCN2C(=O)C3C4C=CC(C4)C3C2=O)c2ccccc2n1 (stereo not given)	-2%	-12	?	7	?	?
O=C(Cn1nnc(-c2ccccc2Cl)n1)N1CCCCC1	-2%[46.1 µM]	110*	?	27*	107%	?
Clc1ccc2c(NCc3cccs3)ncnc2c1	.	-7	.	2	.	23%
CCOC(=O)c1ccc(NC(=O)[C@@H](NC(N)=O)C(C)C)cc1	-17%[46.1 µM]	-5	?	-2	12%	6%
O=C(Nc1ccc(OC(F)(F)F)cc1)c1ccc2nc[nH]c2c1	.	.	.	33*	26%	4%
COc1ccc(/C(O)=C2\C(=O)C(=O)N(CCN(C)C)[C@H]2c2cccc(OC)c2OC)cc1	.	.	-16%	.	.	.
N=C1S/C(=C\c2ccco2)C(=O)N1c1nccs1	.	59*	.	34*	?	?
O=c1cc(-c2ccccc2)[nH]n1-c1ccc([N+](=O)[O-])cc1	-5%	71*	-21%	35*	?	?
COCC(=O)N1CCCC(C(=O)c2ccc(Oc3ccccc3)cc2)C1 (stereo not given)	-26%	27	-2%[46.1 µM]	5	-25%	-5%
O=C(CCN1C(=O)/C(=C\c2ccccc2)SC1=S)Nc1ccc(C(=O)O)cc1	?	-3	-5%[46.1 µM]	4	28%	-11%
